# Results reported in ChEMBL document CHEMBL3988442, “University of Dundee, Small-Polar-MMV Screening Library” (2021).
# Target: T1, Aspartate--tRNA(Asp/Asn) ligase (Mycobacterium tuberculosis (strain ATCC 25618 / H37Rv)) (UniProt P9WFW3); further: in the data most compounds retested in dose-response had high values
# T1 sequence (whole entry): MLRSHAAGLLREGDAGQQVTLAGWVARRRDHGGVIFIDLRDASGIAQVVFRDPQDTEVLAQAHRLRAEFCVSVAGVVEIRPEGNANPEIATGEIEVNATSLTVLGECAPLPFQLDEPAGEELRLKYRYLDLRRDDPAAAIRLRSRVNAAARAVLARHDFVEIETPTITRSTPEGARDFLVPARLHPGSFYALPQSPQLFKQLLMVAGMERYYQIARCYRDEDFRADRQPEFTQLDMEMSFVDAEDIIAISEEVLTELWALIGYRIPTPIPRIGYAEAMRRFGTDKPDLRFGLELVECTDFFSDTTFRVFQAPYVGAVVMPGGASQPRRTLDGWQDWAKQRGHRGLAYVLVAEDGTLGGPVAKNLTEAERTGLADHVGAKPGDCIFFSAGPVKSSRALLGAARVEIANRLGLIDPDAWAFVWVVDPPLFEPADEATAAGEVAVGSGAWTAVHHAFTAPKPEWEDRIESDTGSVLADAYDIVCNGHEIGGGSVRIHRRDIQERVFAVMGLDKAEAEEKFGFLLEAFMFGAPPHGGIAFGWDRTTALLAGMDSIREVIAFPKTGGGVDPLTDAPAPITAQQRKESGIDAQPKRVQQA
# Assay: Assay for Asp RNA synthetase-1 from Mycobacterium tuberculosis
# Format: functional
# Parameters: scale not given: direction of the effect not stated beside the values
# Details: 30 µM
row,Compound,Percent Effect [%]
1,O=C(NCC1CCS(=O)(=O)C1)c1sccc1-c1ccc(F)cc1 (stereo not given),-1.09
2,CN(Cc1cnccn1)C(=O)c1ccnc(OC2CCC2)c1,3.71
3,CN(C)CC(=O)N1Cc2nc(C(=O)NCc3ccncc3)oc2C1,4.86
4,O=C1OC2(CCNCC2)CN1CC(=O)N1CCCC1c1ccco1 (stereo not given),-0.636
5,Cc1ccccc1CN1CCC(NCC2CNc3ccnn3C2)CC1 (stereo not given),0.127
6,CCc1ncncc1C(=O)N1CCN(Cc2c(C)noc2C)CC1,0.0281
7,CC(C)OCCOCc1cccc(NC(=O)NCc2ccncc2)c1,13
8,CC1CN(C(=O)CN(Cc2ccccc2Br)C2CC2)CCO1 (stereo not given),2.59
9,CCCc1nc(C)cc(N2CCC3(CCC(=O)N(CCOC)C3)CC2)n1,-4.22
10,Cn1cc(C2CCCN2Cc2csc(-c3ccsc3)n2)cn1 (stereo not given),7.77
11,O=C(NCc1ccccc1)N1CCC2(CC(=O)N(c3ccsc3)C2)C1 (stereo not given),-2.24
12,Cc1cnn(CC2CCCN2c2nn3cc(C)nc3s2)c1 (stereo not given),-9.79
13,O=C(NCCNc1ncccn1)C1CCN(CC(F)(F)F)CC1,2.17
14,CC(NC1(CNC(=O)C(C)(C)C#N)CCOCC1)c1ccccc1 (stereo not given),-6.25
15,O=S(=O)(C1CC1)N1CCOCC2(CCN(c3ccccn3)C2)C1 (stereo not given),8.28
16,CN1CCN(CCCNC(=O)c2cc(Cl)c3c(c2)OCO3)CC1,-5.91
17,Cc1cc(C(=O)N2CCc3nnc(N)cc3C2)c(C)n1-c1cccnc1,7.03
18,Cc1noc(CCCC(=O)NC(C)c2cccnc2)n1 (stereo not given),-0.922
19,CN(C)C[C@H]1OC[C@@H]2CCN(C(=O)c3cccn3C)C[C@@H]21,0.607
20,Cc1ccc(F)cc1C(=O)N1C[C@@H](CN2CCOCC2)[C@@H](CO)C1,-3.12

row,Compound,Percent Effect [%]
1,CC(C)NC(=O)C1CN(C(=O)c2ccco2)CC12CCOCC2 (stereo not given),9.32
2,COc1ccc(C(O)CNc2c(C#N)c(=O)n(C)c(=O)n2C)cc1 (stereo not given),-3.91
3,CC(=O)Nc1ccc(CNC2CC(=O)N(Cc3cccc(F)c3)C2)cc1 (stereo not given),-2.06
4,Cc1ccc(-c2cc(N)c(=O)n(CC(=O)NCC3CC3)n2)s1,4.48
5,CC(=O)N1CCCN(C(=O)c2cnc3n[nH]c(C)c3c2)CC1,-0.871
6,Cc1noc([C@@H]2C[C@H]3OCC[C@H]3N(S(C)(=O)=O)C2)n1,-0.616
7,O=C(COc1ccc2c(c1)CCC2)NS(=O)(=O)c1cncc(Br)c1,4.7
8,O=C(C1CCCC1)N1CCC2(CC1)COCCN2CC1CC1,-3.37
9,COc1cccc(OCc2cc(C(=O)NC[C@H]3CCCN3)n[nH]2)c1,1
10,CC(=O)N1CCN(S(=O)(=O)c2ccc(C)c(F)c2)CC1,-1.95
11,Cn1cc(-c2cnc(N3CCCC3)nc2)cc1C(=O)O,-9.05
12,CC(C)c1cc(NC(=O)c2ccc(NC3CC3)nc2)[nH]n1,-1.67
13,CC(NC(=O)CSCC(=O)Nc1ccccc1)c1ccccc1 (stereo not given),3.01
14,CCCS(=O)(=O)N1CCO[C@H]2[C@H](OCc3ccccn3)CC[C@@H]21,3.5
15,CC(=O)N(Cc1noc(C2CC2)n1)C1CCN(Cc2ccncc2)C1 (stereo not given),1.34
16,COc1cc(CNCc2c(C)nn(C)c2N(C)C)ccn1,3.75
17,CCOC(=O)CNC(=O)c1cccnc1Oc1ccc(Cl)cc1,-1.89
18,Cc1cc(C)n(CC2CCCN2CCc2ccncc2)n1 (stereo not given),-1.26
19,Cc1occc1C(=O)N1CCC2(CC1)C(c1cnn(C)c1)CC(=O)N2C (stereo not given),2.49
20,COCCOCc1cccc(NC(=O)N2CCCC2c2ccncc2)c1 (stereo not given),-1.56

# Target: Shiga toxin 2 (Escherichia coli O157:H7) (UniProt P09385+P09386)
# Assay: E. coli 0.157:H7 Shiga Toxin SOP - stx2 screening assay
# Format: functional
# Parameters: scale not given: direction of the effect not stated beside the values
# Details: 30 µM
row,Compound,Percent Effect [%]
1,O=C(NCC1CCS(=O)(=O)C1)c1sccc1-c1ccc(F)cc1 (stereo not given),-3.87
2,CN(Cc1cnccn1)C(=O)c1ccnc(OC2CCC2)c1,-6.19
3,CN(C)CC(=O)N1Cc2nc(C(=O)NCc3ccncc3)oc2C1,-45
4,O=C1OC2(CCNCC2)CN1CC(=O)N1CCCC1c1ccco1 (stereo not given),-9.63
5,Cc1ccccc1CN1CCC(NCC2CNc3ccnn3C2)CC1 (stereo not given),-38.1
6,CCc1ncncc1C(=O)N1CCN(Cc2c(C)noc2C)CC1,36.8
7,CC(C)OCCOCc1cccc(NC(=O)NCc2ccncc2)c1,-69.6
8,CC1CN(C(=O)CN(Cc2ccccc2Br)C2CC2)CCO1 (stereo not given),29.2
9,CCCc1nc(C)cc(N2CCC3(CCC(=O)N(CCOC)C3)CC2)n1,-2.13
10,Cn1cc(C2CCCN2Cc2csc(-c3ccsc3)n2)cn1 (stereo not given),-5.27
11,O=C(NCc1ccccc1)N1CCC2(CC(=O)N(c3ccsc3)C2)C1 (stereo not given),-10.6
12,Cc1cnn(CC2CCCN2c2nn3cc(C)nc3s2)c1 (stereo not given),-13.5
13,O=C(NCCNc1ncccn1)C1CCN(CC(F)(F)F)CC1,21.6
14,CC(NC1(CNC(=O)C(C)(C)C#N)CCOCC1)c1ccccc1 (stereo not given),-10.5
15,O=S(=O)(C1CC1)N1CCOCC2(CCN(c3ccccn3)C2)C1 (stereo not given),-47.5
16,CN1CCN(CCCNC(=O)c2cc(Cl)c3c(c2)OCO3)CC1,-42.5
17,Cc1cc(C(=O)N2CCc3nnc(N)cc3C2)c(C)n1-c1cccnc1,-28.4
18,Cc1noc(CCCC(=O)NC(C)c2cccnc2)n1 (stereo not given),31.2
19,CN(C)C[C@H]1OC[C@@H]2CCN(C(=O)c3cccn3C)C[C@@H]21,-9.5
20,Cc1ccc(F)cc1C(=O)N1C[C@@H](CN2CCOCC2)[C@@H](CO)C1,19.3

row,Compound,Percent Effect [%]
1,CC(C)NC(=O)C1CN(C(=O)c2ccco2)CC12CCOCC2 (stereo not given),1.11
2,COc1ccc(C(O)CNc2c(C#N)c(=O)n(C)c(=O)n2C)cc1 (stereo not given),-4.88
3,CC(=O)Nc1ccc(CNC2CC(=O)N(Cc3cccc(F)c3)C2)cc1 (stereo not given),-10.3
4,Cc1ccc(-c2cc(N)c(=O)n(CC(=O)NCC3CC3)n2)s1,3.54
5,CC(=O)N1CCCN(C(=O)c2cnc3n[nH]c(C)c3c2)CC1,19.4
6,Cc1noc([C@@H]2C[C@H]3OCC[C@H]3N(S(C)(=O)=O)C2)n1,-25.2
7,O=C(COc1ccc2c(c1)CCC2)NS(=O)(=O)c1cncc(Br)c1,4.36
8,O=C(C1CCCC1)N1CCC2(CC1)COCCN2CC1CC1,0.147
9,COc1cccc(OCc2cc(C(=O)NC[C@H]3CCCN3)n[nH]2)c1,-1.49
10,CC(=O)N1CCN(S(=O)(=O)c2ccc(C)c(F)c2)CC1,-12.2
11,Cn1cc(-c2cnc(N3CCCC3)nc2)cc1C(=O)O,10.6
12,CC(C)c1cc(NC(=O)c2ccc(NC3CC3)nc2)[nH]n1,-52
13,CC(NC(=O)CSCC(=O)Nc1ccccc1)c1ccccc1 (stereo not given),16.8
14,CCCS(=O)(=O)N1CCO[C@H]2[C@H](OCc3ccccn3)CC[C@@H]21,-8.66
15,CC(=O)N(Cc1noc(C2CC2)n1)C1CCN(Cc2ccncc2)C1 (stereo not given),-5.75
16,COc1cc(CNCc2c(C)nn(C)c2N(C)C)ccn1,13
17,CCOC(=O)CNC(=O)c1cccnc1Oc1ccc(Cl)cc1,6.74
18,Cc1cc(C)n(CC2CCCN2CCc2ccncc2)n1 (stereo not given),-7.41
19,Cc1occc1C(=O)N1CCC2(CC1)C(c1cnn(C)c1)CC(=O)N2C (stereo not given),-8.78
20,COCCOCc1cccc(NC(=O)N2CCCC2c2ccncc2)c1 (stereo not given),18.6
